Experimental data taken from the supplement of paper PMC12282887.
± gives the standard deviation of the averaged measurements.

Assays:
Assay in all cases: promoter activity interaction Z-score (Lux/OD deviation from empty-vector control); higher = stronger promoter induction by the compound
[1] = test system: E. coli BW25113 acrABp lux reporter
Procedure, shortened: (§1)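 Four 1:2 dilutions of each compound were tested in biological duplicates on E. coli BW25113 carrying low-copy luxCDABE promoter reporters, either wild type or deleted for one of three genes. Cultures of 40 µl LB Lennox in 384-well plates were kept at 37°C and read for OD600 and luminescence every 30 min for 12 h. Integration windows were 0–8 h for wild type and 1–9 h for deletion strains, and wells under 10% of the median growth value were discarded. The score is a Z-transformed residual of growth-normalised luminescence relative to a control fit.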

[2] = test system: E. coli BW25113 marRABp lux reporter
Procedure, shortened: as §1

[3] = test system: E. coli BW25113 micFp lux reporter
Procedure, shortened: as §1

[4] = test system: E. coli BW25113 ompFp lux reporter
Procedure, shortened: as §1

[5] = test system: E. coli BW25113 robp lux reporter
Procedure, shortened: as §1

[6] = test system: E. coli BW25113 soxSp lux reporter
Procedure, shortened: as §1

[7] = test system: E. coli BW25113 tolCp lux reporter
Procedure, shortened: as §1

[8] = 13.5 µg/ml, genetic background: wild type
[9] = 13.5 µg/ml, genetic background: ΔmarA
[10] = 13.5 µg/ml, genetic background: Δrob
[11] = 13.5 µg/ml, genetic background: ΔsoxS
[12] = 26.9 µg/ml, genetic background: wild type
[13] = 26.9 µg/ml, genetic background: ΔmarA
[14] = 26.9 µg/ml, genetic background: Δrob
[15] = 26.9 µg/ml, genetic background: ΔsoxS
[16] = 53.9 µg/ml, genetic background: wild type
[17] = 53.9 µg/ml, genetic background: ΔmarA
[18] = 53.9 µg/ml, genetic background: Δrob
[19] = 53.9 µg/ml, genetic background: ΔsoxS
[20] = 107.7 µg/ml, genetic background: wild type
[21] = 107.7 µg/ml, genetic background: ΔmarA
[22] = 107.7 µg/ml, genetic background: Δrob
[23] = 107.7 µg/ml, genetic background: ΔsoxS

With `CC(=O)O[C@H]1C[C@@]2(C)[C@@H](C[C@@H](O)[C@H]3[C@@]4(C)CC[C@@H](O)[C@@H](C)[C@@H]4CC[C@@]32C)/C1=C(\CCC=C(C)C)C(=O)O` [Fusidic acid] the “promoter activity interaction Z-score” value [1, 8] was -0.2451 ± 0.00049, the “promoter activity interaction Z-score” value [1, 9] was 0.318 ± 0.51 and the “promoter activity interaction Z-score” value [1, 10] was 0.252 ± 0.008. For the same compound, the “promoter activity interaction Z-score” value [1, 11] was 0.129 ± 0.4, the “promoter activity interaction Z-score” value [1, 12] was 0.0211 ± 0.13 and the “promoter activity interaction Z-score” value [1, 13] was 0.239 ± 0.78. The “promoter activity interaction Z-score” value [1, 14] was 0.206 ± 0.18, the “promoter activity interaction Z-score” value [1, 15] was 0.227 ± 0.21 and the “promoter activity interaction Z-score” value [1, 16] was 0.215 ± 0.26. The “promoter activity interaction Z-score” value [1, 17] was -0.794 ± 0.83, the “promoter activity interaction Z-score” value [1, 18] was 0.292 ± 0.025 and the “promoter activity interaction Z-score” value [1, 19] was 0.624 ± 0.086. For the same compound, the “promoter activity interaction Z-score” value [1, 20] was 0.448 ± 0.38, the “promoter activity interaction Z-score” value [1, 21] was -0.757 ± 0.87 and the “promoter activity interaction Z-score” value [1, 22] was 0.221 ± 0.22. The “promoter activity interaction Z-score” value [1, 23] was 0.66 ± 0.14, the “promoter activity interaction Z-score” value [2, 8] was -0.438 ± 0.029 and the “promoter activity interaction Z-score” value [2, 9] was 0.0154 ± 0.048. For the same compound, the “promoter activity interaction Z-score” value [2, 10] was -0.0451 ± 0.073, the “promoter activity interaction Z-score” value [2, 11] was 0.0686 ± 0.1 and the “promoter activity interaction Z-score” value [2, 12] was 0.0382 ± 0.39. The “promoter activity interaction Z-score” value [2, 13] was 0.3 ± 0.31, the “promoter activity interaction Z-score” value [2, 14] was 0.0321 ± 0.089 and the “promoter activity interaction Z-score” value [2, 15] was 0.122 ± 0.072. The “promoter activity interaction Z-score” value [2, 16] was 0.384 ± 0.077, the “promoter activity interaction Z-score” value [2, 17] was 0.457 ± 0.14 and the “promoter activity interaction Z-score” value [2, 18] was 0.307 ± 0.22. The “promoter activity interaction Z-score” value [2, 19] was 0.418 ± 0.13, the “promoter activity interaction Z-score” value [2, 20] was 0.539 ± 0.64 and the “promoter activity interaction Z-score” value [2, 21] was 0.236 ± 0.49. The “promoter activity interaction Z-score” value [2, 22] was 0.523 ± 0.97, the “promoter activity interaction Z-score” value [2, 23] was 1.17 ± 0.92 and the “promoter activity interaction Z-score” value [3, 8] was -0.214 ± 0.048. For the same compound, the “promoter activity interaction Z-score” value [3, 9] was -0.0141 ± 0.037, the “promoter activity interaction Z-score” value [3, 10] was -0.006 ± 0.044 and the “promoter activity interaction Z-score” value [3, 11] was -0.317 ± 0.02. The “promoter activity interaction Z-score” value [3, 12] was -0.0316 ± 0.083, the “promoter activity interaction Z-score” value [3, 13] was 0.0308 ± 0.044 and the “promoter activity interaction Z-score” value [3, 14] was 0.011 ± 0.0025. The “promoter activity interaction Z-score” value [3, 15] was -0.033 ± 0.14, the “promoter activity interaction Z-score” value [3, 16] was 0.0882 ± 0.31 and the “promoter activity interaction Z-score” value [3, 17] was -0.146 ± 0.084. For the same compound, the “promoter activity interaction Z-score” value [3, 18] was 0.0235 ± 0.18, the “promoter activity interaction Z-score” value [3, 19] was 0.413 ± 0.28 and the “promoter activity interaction Z-score” value [3, 20] was -0.681 ± 0.064. For the same compound, the “promoter activity interaction Z-score” value [3, 21] was -0.356 ± 0.068, the “promoter activity interaction Z-score” value [3, 22] was -0.293 ± 0.013 and the “promoter activity interaction Z-score” value [3, 23] was -0.184 ± 0.18. The “promoter activity interaction Z-score” value [4, 8] was -0.312 ± 0.41, the “promoter activity interaction Z-score” value [4, 9] was 0.0814 ± 0.3 and the “promoter activity interaction Z-score” value [4, 10] was 0.107 ± 0.54. The “promoter activity interaction Z-score” value [4, 11] was -0.462 ± 0.18, the “promoter activity interaction Z-score” value [4, 12] was -0.129 ± 0.58 and the “promoter activity interaction Z-score” value [4, 13] was 0.219 ± 0.59. For the same compound, the “promoter activity interaction Z-score” value [4, 14] was 0.223 ± 0.2, the “promoter activity interaction Z-score” value [4, 15] was -0.211 ± 0.02 and the “promoter activity interaction Z-score” value [4, 16] was -0.237 ± 0.057. The “promoter activity interaction Z-score” value [4, 17] was -0.149 ± 0.12, the “promoter activity interaction Z-score” value [4, 18] was -0.602 ± 0.36 and the “promoter activity interaction Z-score” value [4, 19] was -0.00876 ± 0.4. The “promoter activity interaction Z-score” value [4, 20] was -1.9 ± 0.91, the “promoter activity interaction Z-score” value [4, 21] was -1.77 ± 0.15 and the “promoter activity interaction Z-score” value [4, 22] was -2.39 ± 0.61. For the same compound, the “promoter activity interaction Z-score” value [4, 23] was -1.36 ± 0.43, the “promoter activity interaction Z-score” value [5, 8] was -0.978 ± 0.39 and the “promoter activity interaction Z-score” value [5, 9] was -0.301 ± 0.26. The “promoter activity interaction Z-score” value [5, 10] was 0.242 ± 0.41, the “promoter activity interaction Z-score” value [5, 11] was -0.23 ± 0.61 and the “promoter activity interaction Z-score” value [5, 12] was -0.593 ± 0.31. The “promoter activity interaction Z-score” value [5, 13] was -0.113 ± 0.0094, the “promoter activity interaction Z-score” value [5, 14] was 0.3 ± 0.32 and the “promoter activity interaction Z-score” value [5, 15] was 0.424 ± 1.6. For the same compound, the “promoter activity interaction Z-score” value [5, 16] was -1.1 ± 0.35, the “promoter activity interaction Z-score” value [5, 17] was -0.572 ± 0.84 and the “promoter activity interaction Z-score” value [5, 18] was -0.82 ± 0.47. For the same compound, the “promoter activity interaction Z-score” value [5, 19] was -0.24 ± 0.27, the “promoter activity interaction Z-score” value [5, 20] was -2.27 ± 0.22 and the “promoter activity interaction Z-score” value [5, 21] was -1.34 ± 0.73. The “promoter activity interaction Z-score” value [5, 22] was -1.46 ± 0.021, the “promoter activity interaction Z-score” value [5, 23] was -1.76 ± 0.91 and the “promoter activity interaction Z-score” value [6, 8] was -0.189 ± 0.017. The “promoter activity interaction Z-score” value [6, 9] was 0.127 ± 0.11, the “promoter activity interaction Z-score” value [6, 10] was 0.138 ± 0.11 and the “promoter activity interaction Z-score” value [6, 11] was 0.0742 ± 0.26. The “promoter activity interaction Z-score” value [6, 12] was -0.0314 ± 0.05, the “promoter activity interaction Z-score” value [6, 13] was 0.331 ± 0.089 and the “promoter activity interaction Z-score” value [6, 14] was 0.221 ± 0.14. For the same compound, the “promoter activity interaction Z-score” value [6, 15] was 0.0543 ± 0.37, the “promoter activity interaction Z-score” value [6, 16] was 0.0312 ± 0.095 and the “promoter activity interaction Z-score” value [6, 17] was 0.0894 ± 0.086. For the same compound, the “promoter activity interaction Z-score” value [6, 18] was 0.0824 ± 0.045, the “promoter activity interaction Z-score” value [6, 19] was 0.2418 ± 0.00036 and the “promoter activity interaction Z-score” value [6, 20] was 0.133 ± 0.093. For the same compound, the “promoter activity interaction Z-score” value [6, 21] was 0.303 ± 0.013, the “promoter activity interaction Z-score” value [6, 22] was 0.683 ± 0.014 and the “promoter activity interaction Z-score” value [6, 23] was 1.13 ± 0.34. The “promoter activity interaction Z-score” value [7, 8] was 0.0553 ± 0.57, the “promoter activity interaction Z-score” value [7, 9] was 0.818 ± 0.39 and the “promoter activity interaction Z-score” value [7, 10] was 0.166 ± 0.013. For the same compound, the “promoter activity interaction Z-score” value [7, 11] was 0.269 ± 0.96, the “promoter activity interaction Z-score” value [7, 12] was -0.129 ± 0.34 and the “promoter activity interaction Z-score” value [7, 13] was 0.688 ± 0.72. The “promoter activity interaction Z-score” value [7, 14] was -0.187 ± 0.52, the “promoter activity interaction Z-score” value [7, 15] was 0.868 ± 0.14 and the “promoter activity interaction Z-score” value [7, 16] was 0.388 ± 0.25. The “promoter activity interaction Z-score” value [7, 17] was -0.396 ± 0.26, the “promoter activity interaction Z-score” value [7, 18] was -0.151 ± 1.6 and the “promoter activity interaction Z-score” value [7, 19] was -0.374 ± 0.68. For the same compound, the “promoter activity interaction Z-score” value [7, 20] was -1.44 ± 0.11, the “promoter activity interaction Z-score” value [7, 21] was -0.24 ± 0.18 and the “promoter activity interaction Z-score” value [7, 22] was -0.656 ± 0.49. The “promoter activity interaction Z-score” value [7, 23] was 0.133 ± 0.45.
